For some of these results: Measured potencies and affinities stand elsewhere.
What was measured:
Parameters in all cases: scale not given: direction of the effect not stated beside the values
[1] = molecular target: Protein translocase subunit SecA (Escherichia coli (strain K12)) (UniProt P10408); assay: Assay to Identify E. coli SecA ATPase Inhibitors; assay type: functional; settings: 30 µM
[2] = molecular target: T1, Ubiquitin-activating enzyme e1, putative (Leishmania donovani (strain BPK282A1)) (UniProt E9BSI1); assay: Leishmania donovani Ubiquitin Activating Enzyme (LdE1); assay type: functional; settings: 30 µM
T1 sequence (whole entry): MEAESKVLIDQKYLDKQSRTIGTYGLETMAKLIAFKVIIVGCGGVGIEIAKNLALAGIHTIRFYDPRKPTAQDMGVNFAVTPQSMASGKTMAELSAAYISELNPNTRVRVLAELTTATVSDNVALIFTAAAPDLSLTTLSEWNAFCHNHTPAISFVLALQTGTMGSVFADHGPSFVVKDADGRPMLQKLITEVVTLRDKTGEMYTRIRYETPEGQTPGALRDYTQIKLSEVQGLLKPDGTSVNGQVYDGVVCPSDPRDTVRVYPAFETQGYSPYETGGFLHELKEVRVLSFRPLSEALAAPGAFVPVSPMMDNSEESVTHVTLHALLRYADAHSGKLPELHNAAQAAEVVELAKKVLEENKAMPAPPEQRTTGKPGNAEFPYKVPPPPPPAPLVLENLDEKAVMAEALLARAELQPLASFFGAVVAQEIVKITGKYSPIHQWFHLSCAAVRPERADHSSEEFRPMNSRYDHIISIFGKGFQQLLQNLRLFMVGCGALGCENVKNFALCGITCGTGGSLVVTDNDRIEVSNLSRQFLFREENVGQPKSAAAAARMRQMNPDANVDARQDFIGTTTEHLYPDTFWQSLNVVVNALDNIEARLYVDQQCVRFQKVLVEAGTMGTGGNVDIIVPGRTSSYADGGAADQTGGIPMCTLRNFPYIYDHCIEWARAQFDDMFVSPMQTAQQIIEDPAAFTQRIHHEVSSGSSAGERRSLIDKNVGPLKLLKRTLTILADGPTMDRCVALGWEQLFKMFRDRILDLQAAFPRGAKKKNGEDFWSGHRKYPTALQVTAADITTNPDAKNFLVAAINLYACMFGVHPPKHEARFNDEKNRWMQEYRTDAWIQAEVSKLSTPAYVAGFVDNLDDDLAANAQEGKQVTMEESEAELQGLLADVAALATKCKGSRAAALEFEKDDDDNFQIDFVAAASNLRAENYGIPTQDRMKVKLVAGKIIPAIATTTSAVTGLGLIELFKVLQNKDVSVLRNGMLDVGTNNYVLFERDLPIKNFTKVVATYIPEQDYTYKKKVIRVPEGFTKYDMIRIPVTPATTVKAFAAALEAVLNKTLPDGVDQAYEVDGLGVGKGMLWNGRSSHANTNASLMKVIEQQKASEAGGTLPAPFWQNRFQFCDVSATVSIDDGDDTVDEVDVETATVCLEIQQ

[3] = molecular target: AMP-activated protein kinase, AMPK (Homo sapiens) (UniProt P54646+O43741+P54619+Q9UGJ0+Q9Y478+Q13131+Q9UGI9); assay: AMP-dependent Kinase enzyme assay. An in vitro enzyme assay that detects ADP turnover that is directly proportional to AMPK activity. This uses naive AMPK that is activated during the assay with MK-8722; assay type: functional; settings: 30 µM
[4] = molecular target: Sialic acid-binding Ig-like lectin 9 (Homo sapiens) (UniProt Q9Y336); assay: Hs-Siglec9 ALPHAscreen SOP 20170721; settings: 10 µM
Sequence of Sialic acid-binding Ig-like lectin 9 (Homo sapiens) (Q9Y336 whole entry): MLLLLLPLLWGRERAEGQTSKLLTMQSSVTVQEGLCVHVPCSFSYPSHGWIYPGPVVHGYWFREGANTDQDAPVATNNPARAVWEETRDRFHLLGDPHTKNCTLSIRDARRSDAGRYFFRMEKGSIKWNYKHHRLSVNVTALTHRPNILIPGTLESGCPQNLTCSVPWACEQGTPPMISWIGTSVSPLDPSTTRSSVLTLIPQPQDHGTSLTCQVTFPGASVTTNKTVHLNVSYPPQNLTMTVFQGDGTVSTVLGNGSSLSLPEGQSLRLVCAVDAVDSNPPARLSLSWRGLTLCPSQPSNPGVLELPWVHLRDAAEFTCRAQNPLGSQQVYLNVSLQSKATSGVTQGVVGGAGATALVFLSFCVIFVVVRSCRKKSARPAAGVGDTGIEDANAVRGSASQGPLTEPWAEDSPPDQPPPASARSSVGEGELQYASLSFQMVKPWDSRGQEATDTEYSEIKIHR

Trypanosoma cruzi = assay: Trypanosoma cruzi phosphomannomutase and mannose-1-phosphate guanylyltransferase assay; assay type: functional; settings: 10 µM
[5] = molecular target: T2, Arginase-2, mitochondrial (Homo sapiens) (UniProt P78540); assay: in vitro enzyme assay to detect the production of urea directly proportional to the activity of Arginase II; assay type: functional; settings: 33.3 µM; also: in the data most compounds retested in dose-response had high values
T2 sequence (whole entry): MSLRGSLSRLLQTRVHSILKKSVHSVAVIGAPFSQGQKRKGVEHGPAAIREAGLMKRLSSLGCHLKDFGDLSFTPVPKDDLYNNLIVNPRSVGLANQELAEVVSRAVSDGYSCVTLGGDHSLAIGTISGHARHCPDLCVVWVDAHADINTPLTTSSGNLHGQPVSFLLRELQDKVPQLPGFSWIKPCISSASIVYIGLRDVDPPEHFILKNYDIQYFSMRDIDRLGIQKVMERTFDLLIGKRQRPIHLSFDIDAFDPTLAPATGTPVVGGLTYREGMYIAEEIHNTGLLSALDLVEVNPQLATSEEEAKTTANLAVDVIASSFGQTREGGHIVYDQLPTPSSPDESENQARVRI

[6] = molecular target: T3, Proteasome subunit beta (Trypanosoma cruzi) (UniProt O96673); assay: Trypanosoma cruzi proteasome chymotrypsin-like activity (TcProtChymo) assay.; also: in the data most compounds retested in dose-response had high values; assay type: functional; settings: 9.37 µM
T3 sequence (whole entry): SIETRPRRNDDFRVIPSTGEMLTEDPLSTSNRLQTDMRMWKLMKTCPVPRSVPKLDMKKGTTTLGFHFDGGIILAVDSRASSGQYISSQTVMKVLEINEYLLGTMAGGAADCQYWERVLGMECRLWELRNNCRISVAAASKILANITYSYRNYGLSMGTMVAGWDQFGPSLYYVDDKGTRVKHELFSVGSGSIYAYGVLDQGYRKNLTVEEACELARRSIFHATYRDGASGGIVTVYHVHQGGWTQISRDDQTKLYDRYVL

Homo sapiens = species on record: Homo sapiens; assay: To identify inhibition of the IFN signalling (Jak-Stat) pathway via expression of an eGFP reporter gene under the control of an IFN-stimulated response element (ISRE) containing MxA promoter.; assay type: functional; settings: 30 µM
[7] = molecular target: T4, Tyrosyl-tRNA synthetase, putative (Trypanosoma cruzi (strain CL Brener)) (UniProt Q4DSP6); assay: Trypanosoma cruzi tyrosyl tRNA synthetase (TcYRS) _High Tyrosine SOP; assay type: functional; settings: 30 µM; also: in the data most compounds retested in dose-response had high values
T4 sequence (whole entry): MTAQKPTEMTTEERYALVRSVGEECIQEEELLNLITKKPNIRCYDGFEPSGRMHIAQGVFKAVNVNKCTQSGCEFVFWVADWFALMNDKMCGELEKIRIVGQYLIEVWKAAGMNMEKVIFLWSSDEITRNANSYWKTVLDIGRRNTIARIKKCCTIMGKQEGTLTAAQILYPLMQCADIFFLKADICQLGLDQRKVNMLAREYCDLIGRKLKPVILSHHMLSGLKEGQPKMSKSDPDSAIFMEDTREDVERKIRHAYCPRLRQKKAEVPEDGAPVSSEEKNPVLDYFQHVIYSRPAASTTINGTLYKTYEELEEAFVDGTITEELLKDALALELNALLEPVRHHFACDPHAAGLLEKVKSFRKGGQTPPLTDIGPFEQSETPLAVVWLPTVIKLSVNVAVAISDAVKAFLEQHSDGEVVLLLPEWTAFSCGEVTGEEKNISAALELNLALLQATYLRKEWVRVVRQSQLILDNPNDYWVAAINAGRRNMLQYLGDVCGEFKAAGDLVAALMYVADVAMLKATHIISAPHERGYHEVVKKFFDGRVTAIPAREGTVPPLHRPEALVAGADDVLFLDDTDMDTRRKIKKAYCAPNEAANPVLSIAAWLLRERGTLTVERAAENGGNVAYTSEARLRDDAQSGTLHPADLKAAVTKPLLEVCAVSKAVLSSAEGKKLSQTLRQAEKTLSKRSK

[8] = molecular target: T4, Tyrosyl-tRNA synthetase, putative (Trypanosoma cruzi (strain CL Brener)); assay: Trypanosoma cruzi tyrosyl tRNA synthetase (TcYRS) SOP; assay type: functional; settings: 30 µM
[9] = molecular target: Chromo domain-containing protein 1 (Saccharomyces cerevisiae (strain ATCC 204508 / S288c) (Baker's yeast)) (UniProt P32657); assay: ScCHD-1 Enzyme Inhibition Assay; assay type: functional; settings: 30 µM; also: in the data most compounds retested in dose-response had high values
Sequence of Chromo domain-containing protein 1 (Saccharomyces cerevisiae (strain ATCC 204508 / S288c) (Baker's yeast)) (P32657 whole entry, the tested form may be a part): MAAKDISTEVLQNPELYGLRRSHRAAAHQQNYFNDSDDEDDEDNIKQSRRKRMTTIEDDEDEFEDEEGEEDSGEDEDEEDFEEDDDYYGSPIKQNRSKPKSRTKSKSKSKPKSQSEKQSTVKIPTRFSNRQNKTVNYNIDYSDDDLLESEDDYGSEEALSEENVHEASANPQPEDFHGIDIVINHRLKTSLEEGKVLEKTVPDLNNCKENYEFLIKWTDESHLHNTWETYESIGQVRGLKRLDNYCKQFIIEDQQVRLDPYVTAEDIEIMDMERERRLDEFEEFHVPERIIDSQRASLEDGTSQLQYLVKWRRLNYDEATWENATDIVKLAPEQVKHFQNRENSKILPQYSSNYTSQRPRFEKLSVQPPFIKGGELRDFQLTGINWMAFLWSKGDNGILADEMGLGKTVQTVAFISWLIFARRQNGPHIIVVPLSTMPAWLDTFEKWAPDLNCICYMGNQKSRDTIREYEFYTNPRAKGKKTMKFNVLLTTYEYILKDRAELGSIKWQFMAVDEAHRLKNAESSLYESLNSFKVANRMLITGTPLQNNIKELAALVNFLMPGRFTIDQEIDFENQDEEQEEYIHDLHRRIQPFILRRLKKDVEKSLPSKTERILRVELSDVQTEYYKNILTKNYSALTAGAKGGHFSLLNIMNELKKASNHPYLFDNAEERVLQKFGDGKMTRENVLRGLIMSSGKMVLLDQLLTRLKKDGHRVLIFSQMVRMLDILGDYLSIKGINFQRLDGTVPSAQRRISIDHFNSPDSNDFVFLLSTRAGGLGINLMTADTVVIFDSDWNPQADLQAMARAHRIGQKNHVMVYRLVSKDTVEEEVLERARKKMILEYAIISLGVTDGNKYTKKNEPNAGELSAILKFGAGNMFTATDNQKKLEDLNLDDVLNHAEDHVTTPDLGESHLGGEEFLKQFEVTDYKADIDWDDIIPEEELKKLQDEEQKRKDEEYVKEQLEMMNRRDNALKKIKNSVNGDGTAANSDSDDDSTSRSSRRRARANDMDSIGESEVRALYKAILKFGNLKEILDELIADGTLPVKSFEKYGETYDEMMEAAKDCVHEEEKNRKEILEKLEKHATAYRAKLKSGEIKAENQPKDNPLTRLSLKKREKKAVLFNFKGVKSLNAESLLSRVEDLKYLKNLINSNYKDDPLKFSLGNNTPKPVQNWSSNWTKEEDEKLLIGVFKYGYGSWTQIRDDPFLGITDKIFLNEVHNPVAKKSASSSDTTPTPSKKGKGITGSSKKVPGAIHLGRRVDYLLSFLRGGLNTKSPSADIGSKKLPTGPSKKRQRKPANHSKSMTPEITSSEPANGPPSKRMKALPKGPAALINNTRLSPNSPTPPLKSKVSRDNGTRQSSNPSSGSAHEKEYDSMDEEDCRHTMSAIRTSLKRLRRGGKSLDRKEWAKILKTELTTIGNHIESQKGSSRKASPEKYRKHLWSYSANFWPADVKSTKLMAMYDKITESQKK

Sequence of Protein translocase subunit SecA (Escherichia coli (strain K12)) (P10408 whole entry): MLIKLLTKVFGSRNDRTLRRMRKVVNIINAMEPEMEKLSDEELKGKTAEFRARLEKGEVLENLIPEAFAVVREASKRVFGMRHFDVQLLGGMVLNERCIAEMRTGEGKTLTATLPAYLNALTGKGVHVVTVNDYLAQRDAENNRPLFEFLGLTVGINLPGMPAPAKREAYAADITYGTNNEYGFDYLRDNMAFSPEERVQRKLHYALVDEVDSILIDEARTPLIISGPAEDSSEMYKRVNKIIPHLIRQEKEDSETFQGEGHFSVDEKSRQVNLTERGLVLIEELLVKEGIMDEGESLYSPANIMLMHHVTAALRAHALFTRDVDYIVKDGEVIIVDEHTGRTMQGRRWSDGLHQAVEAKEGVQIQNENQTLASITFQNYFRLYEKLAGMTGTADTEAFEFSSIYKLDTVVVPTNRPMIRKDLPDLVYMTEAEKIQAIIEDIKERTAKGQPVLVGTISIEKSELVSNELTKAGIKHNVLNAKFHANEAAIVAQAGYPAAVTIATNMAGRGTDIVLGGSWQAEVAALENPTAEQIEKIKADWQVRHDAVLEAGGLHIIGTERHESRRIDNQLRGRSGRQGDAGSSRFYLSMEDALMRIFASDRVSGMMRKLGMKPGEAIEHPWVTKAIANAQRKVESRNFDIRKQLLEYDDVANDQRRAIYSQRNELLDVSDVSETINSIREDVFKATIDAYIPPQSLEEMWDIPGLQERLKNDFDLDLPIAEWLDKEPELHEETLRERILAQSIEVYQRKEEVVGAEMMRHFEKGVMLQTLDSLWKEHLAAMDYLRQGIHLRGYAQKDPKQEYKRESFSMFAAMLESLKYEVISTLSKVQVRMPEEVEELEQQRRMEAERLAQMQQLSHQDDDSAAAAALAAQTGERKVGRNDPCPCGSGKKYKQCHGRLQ

Row | Structure (SMILES) | Percent Effect [1] | Percent Effect [2] | Percent Effect [3] | Percent Effect [4] | Percent Effect (Trypanosoma cruzi) | Percent Effect [5] | Percent Effect [6] | Percent Effect (Homo sapiens) | Percent Effect [7] | Percent Effect [8] | Percent Effect [9]
1 | Cc1noc(C(C)C)c1C(=O)NCc1cccc(N(C)C)c1 | -7.07% | 18.2% | -6.12% | -1.43% | -6.74% | -2.49% | 8.28% | 33% | 4.85% | 9.76% | -8%
2 | O=C(CSc1ccc2c(c1)OCCO2)NS(=O)(=O)C1CCCCC1 | -2.58% | -1.39% | 3.64% | -7.65% | -6.71% | 3.09% | 11.4% | 9.49% | -1.05% | -5.13% | -0.962%
3 | CCCS(=O)(=O)NCC1CCOc2ccccc2C1 (stereo not drawn) | -7.2% | 0% | 3.87% | 5.88% | -5.61% | 17.9% | 5.32% | -3.37% | 0% | 6.17% | 3.34%
4 | COc1ncccc1NC(=O)NCC(O)c1ccc(F)cc1F (stereo not drawn) | -1.59% | -6.33% | 2.46% | 1.59% | -3.79% | 5.38% | 20.6% | 15.3% | 2.08% | 5.06% | -13.8%
5 | CCc1nnc2n1CCN(C(=O)CN(C)Cc1ccccc1)C2 | -2.83% | 7.89% | -9.27% | 7.43% | 5.88% | 2.16% | 4.32% | -5.24% | 4.43% | 18.5% | -4.71%
6 | Cc1ccc(N2CC3(COCCN(Cc4nccs4)C3)OCC2=O)s1 (stereo not drawn) | 4.24% | 7.79% | -1.49% | -11.2% | -7.59% | 9.68% | 17.8% | 8.7% | 3.17% | 8.97% | -11.1%
7 | CC(=O)NC(C)(C)C(=O)Nc1ncc(Cc2ccc(C)c(F)c2)s1 | -2.79% | 13.9% | 1.18% | 3.12% | 8.51% | -2.37% | 13.2% | 28.2% | 5.21% | 17.7% | -33.1%
8 | CN1CCCC[C@@H]2[C@H]1[C@@H](c1ccccc1)CCN2C(=O)c1ccccc1 | -2.17% | -12.2% | 2.42% | 3.03% | 4.54% | 0.696% | 15.6% | -13.3% | 7.53% | 14.3% | -12.5%

— ChEMBL document CHEMBL3988442, “University of Dundee, Small-Polar-MMV Screening Library” (2021)
